The molecules below were run against Glucose transporter (Leishmania mexicana) (UniProt O61059) (assay: ST_JUDE_LEISH: Cytotoxicity at 2uM final concentration against transgenic Leishmania Mexicana promastigotes LmGT2 that are glucose transport deficient and complemented with the L. Mexicana glucose transporter 2. Activity is measured by DNA content using SYBR green in vitro).
Type: functional
For `Cc1c(CC(=O)N(C)C2CCN(CCCCCNC(=O)/C=C/c3ccc(Cl)c(Cl)c3)CC2)sc2ccc(Cl)cc12`, the inhibition was 5.9%.
With `CCNC(=O)Nc1cccc(-c2ccc(-c3nc4cccc(C)c4[nH]3)s2)c1` the inhibition was 0.03%.
In the case of `CN(C)c1ccc(C2(c3ccccc3)N=C(N)N(CCCc3ccccc3)C2=O)cc1` (stereo not given), the inhibition is reported as 0.65%.
Work on `Cc1cccc(CN2CCCN(Cc3ccc(C(=O)Nc4ccc(Cl)cc4)cc3)CC2)c1` yielded an inhibition of 7.83%.
`COc1ccc(CNCc2ccc(-c3ccc(-c4nc5cc(F)ccc5[nH]4)cc3)cc2)cc1` gave an inhibition of 1.74%.
`CC(C)[C@H](NC(=O)c1ccc(O)c(-c2cccc(C(F)(F)F)c2)c1)C(=O)NCCN1CCCCC1` showed an inhibition of 0.62%.
Molecule `CC1(C)N=C(N)N=C(N)N1c1ccc2ccccc2c1` has an inhibition of 4.01%.
In the case of `ON=C1CCc2cc(-c3nc(-c4ccc(OCCN5CCCCC5)cc4)[nH]c3-c3ccncc3)ccc21`, the inhibition is reported as -1.7%.
In the case of `CN1CCCc2ccc(NC(=O)Nc3ccc(-c4ccccc4)cc3)cc2C1`, the inhibition is reported as -0.14%.
In the case of `CC(C)(C)CC(C)(C)c1ccc(O)c(C(=O)Nc2ccc([N+](=O)[O-])cc2)c1`, the inhibition is reported as 0.23%.
With `N#Cc1cccc(COC(=O)C2=C(COc3ccccc3Cl)NC(=O)NC2c2c[nH]c3cnccc23)c1` (stereo not given) the inhibition was 6.83%.
In the case of `CN1CCC(NC(=O)c2cc(Oc3ccc4c(c3)CCN4C(=O)Nc3cccc(C(F)(F)F)c3)ccn2)CC1`, the inhibition is reported as 1.74%.
`O=C(Nc1cccc(CN2CCN(Cc3ccc(O)cc3)CC2)c1)c1ccc(-c2ccccc2)cc1` gave an inhibition of -3.36%.
Molecule `O=c1cc(NCCC(CNCc2ccc(Br)o2)NCc2cc(Br)cc(Br)c2)[nH]c2ccccc12` (stereo not given) has an inhibition of 6.87%.
For `Nc1nc(N)c2c(ccc3nn(S(=O)(=O)N4CCCC4)cc32)n1`, the inhibition was 4.06%.
`COc1ccc(Br)cc1/C=C/C(=O)Nc1ccc(C2CCCN(C)C2)cc1` (stereo not given) showed an inhibition of 5.71%.
`CN(C)S(=O)(=O)c1ccc(Nc2nc(NCCC3C=NC=N3)nc3cc[nH]c(=O)c23)cc1` (stereo not given) gave an inhibition of 4.93%.
Work on `CC(C)(C)Oc1ccc(NC(=O)c2ccccc2O)cc1` yielded an inhibition of 4.28%.
For `FC(F)(F)c1ccc(CNCC2CCN(Cc3ccc4c(c3)OCO4)CC2)cc1`, the inhibition was 5.32%.
`O=C(Nc1ccc(-c2ccc(-c3nc4ccccc4[nH]3)s2)cc1)Nc1ccsc1` gave an inhibition of 4.17%.
Molecule `O=C(Cn1c(CCc2cccc(F)c2F)cc(=O)c2ccccc21)N(Cc1ccc(-c2ccc(C(F)(F)F)cc2)cc1)C1CCN(CCN2CCOCC2)CC1` has an inhibition of 1.28%.
`CCCN1CCC=C(c2cccc(Nc3nccc(Nc4cc(OC)ccc4C)n3)c2)C1` gave an inhibition of 10%.
With `Cc1cccc(NC(=O)NC2CCN(CCCCCNC(=O)/C=C/c3ccc(Cl)c(Cl)c3)CC2)c1` the inhibition was 3.5%.
Molecule `COc1ccc2nccc([C@@H](O)CN3CCC(NCc4cc5cccnc5[nH]4)CC3)c2n1` has an inhibition of 3.26%.
In the case of `CCn1c(C)cc(C=C2SC(=Nc3ccccc3)NC2=O)c1C`, the inhibition is reported as 2.93%.
With `FC(F)(F)c1ccc2c(NN=Cc3cccc(Cl)c3)ccnc2c1` the inhibition was 3.57%.
Work on `COc1ccccc1-c1csc(C(=O)NCC2CCN(Cc3ccc(C(C)C)cc3)C2)c1` (stereo not given) yielded an inhibition of -1.65%.
Work on `COc1cc(NC(=O)C(c2ccc(Cl)cc2)C(C)C)cc(OC)c1` (stereo not given) yielded an inhibition of 1.33%.
In the case of `Cc1[nH]c2ccc(C#N)cc2c(=O)c1Br`, the inhibition is reported as 1.31%.
`CCOc1ccccc1C(=O)N1CCc2cc3nccc(N4CCN5CCC[C@H]5C4)c3cc21` showed an inhibition of -0.44%.
In the case of `COc1cc2c(cc1N(C(C)C)S(=O)(=O)c1sc3ccc(Cl)cc3c1C)CCNCC2`, the inhibition is reported as 3.21%.
Molecule `CSc1ccc(CN2CCC(CNC(=O)c3cc(-c4ccccc4F)cs3)C2)cc1` (stereo not given) has an inhibition of -3.72%.
`Cc1ccc(C2CCN(CCCCNC(=O)c3ccc(-c4ccc(C(F)(F)F)cc4)cc3)CC2)c(O)c1` was tested, and the inhibition was -0.78%.
In the case of `N#Cc1ccc(-c2ccc(C(=O)NCCCCN3CCC(c4cc(Br)c5c(c4OCC(N)=O)CCCC5)CC3)cc2)cc1`, the inhibition is reported as -0.04%.
With `N#Cc1ccc2[nH]cc(C(=O)CCCCCN(Cc3ccccc3)Cc3ccccc3)c2c1` the inhibition was -0.24%.
With `Cc1cnc(-c2ccc(NC(=O)N3CCc4cc5nccc(N6CCN7CCC[C@H]7C6)c5cc43)c3ccccc23)o1` the inhibition was 4.04%.
Molecule `CN(C(=O)Cc1ccc(Cl)cc1)C1CCN(CCCCCNC(=O)/C=C/c2ccc(Cl)c(Cl)c2)CC1` has an inhibition of 1.99%.
With `O=S(=O)(NCCN1CCCC1)c1cccc(-c2ccc(CNCc3ccc(F)cc3)cc2)c1` the inhibition was 4.19%.
With `CN1CCC[C@H]1COc1ccc(CN2CC[C@H](NC(=O)c3ccc(Cl)c(Cl)c3)C2)cc1Cl` the inhibition was -0.76%.
For `O=C(c1ccc(-c2ccc(-c3nc4cc(C(F)(F)F)ccc4[nH]3)s2)cc1)N1CCCCC1CN1CCC(O)C1` (stereo not given), the inhibition was 2.98%.
